Bioassay records from PubChem.
CatS inh = inhibitors of human cathepsin S, biochemical, compound mixtures. P25774. recombinant cathepsin S, AMC dipeptide fluorescence, pooled mixtures. inhibition, %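 (tested at 5 µM per compound within 10-compound mixtures)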. actives 0.06% (n = 62,000); in the data active = inhibition above about 32%, passing the limit was not always enough;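 also: 0% = enzyme without compound and 100% = blank without enzyme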
Target sequence (P25774 115-331 limits assumed): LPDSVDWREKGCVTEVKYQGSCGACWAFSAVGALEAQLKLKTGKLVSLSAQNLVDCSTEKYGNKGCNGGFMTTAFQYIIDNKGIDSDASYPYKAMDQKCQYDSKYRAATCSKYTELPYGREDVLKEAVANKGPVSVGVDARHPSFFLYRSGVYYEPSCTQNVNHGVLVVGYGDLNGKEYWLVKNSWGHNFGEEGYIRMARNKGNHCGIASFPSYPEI
CatB mix inh = cathepsin B inhibitors from pooled compounds, primary screen, biochemical, compound mixtures, AMC fluorescence; P07858; Purified cathepsin B, AMC dipeptide fluorescence; actives 0.06% (n = 62,000); AID 488, 2006; inhibition, %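 (ten-compound pools at 5 µM per compound and 50 µM total)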; in the data active = inhibition above about 22%, passing the limit was not always enough;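 also: 0% = enzyme without compound and 100% = no enzyme blank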
CatB inh = human cathepsin B inhibitors, primary screen, biochemical, fluorogenic substrate; actives 0.1% (n = 63,000); purified cathepsin B, fluorescence; P07858; inhibition, %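 (tested at 10 µM)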; AID 453, 2006; in the data active = inhibition above about 21%;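 also: 0% = enzyme with no compound and 100% = no enzyme blank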
WNV NS2B-NS3 inh = inhibitors of WNV NS2B-NS3 protease, primary screen, biochemical, fluorogenic substrate; Genome polyprotein (West Nile virus), P06935; fluorogenic substrate Ex360/Em465; hits give low values; z-score (concentration not given with the values); actives 0.18% (n = 65,000); in the data active = z-score below about -3
CatL block = inhibitors of human cathepsin L, biochemical. Procathepsin L (Homo sapiens), P07711. purified cathepsin L, fluorogenic substrate, fluorescence. inhibition, %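 (tested at 10 µM)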. actives 0.17% (n = 58,000). AID 460, 2006; in the data active = inhibition above about 45%;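 also: 0% = enzyme with no compound and 100% = no enzyme blank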
Target sequence (P07711 114-288 limits assumed): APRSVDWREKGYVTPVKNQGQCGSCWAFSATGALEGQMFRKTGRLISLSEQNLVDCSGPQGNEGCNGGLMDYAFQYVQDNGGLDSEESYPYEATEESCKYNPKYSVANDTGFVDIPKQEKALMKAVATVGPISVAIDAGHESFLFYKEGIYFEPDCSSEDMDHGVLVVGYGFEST
Target sequence (P07711 292-333 limits assumed): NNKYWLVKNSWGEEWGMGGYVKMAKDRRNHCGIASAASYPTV
Starred values were filed as active, the others as inactive. A selection: hits, their analogues and other compounds. The true share with any hit is near 0.42%.

`CCOc1ncccc1C(=O)OCc1cc(=O)n2c(n1)sc1ccccc12` gave CatS inh 4.2, CatB mix inh -0.9, CatB inh -2.4, WNV NS2B-NS3 inh -0.16 and CatL block 14.9.
`COc1ccccc1OCC(=O)Nc1oc(-c2ccccc2)c(-c2ccccc2)c1C#N` gave CatS inh 4.4, CatB mix inh -2.8, CatB inh 54.6* and WNV NS2B-NS3 inh -0.69.
`COc1ccc(OC)c(C2C(C(N)=O)=C(C)Nc3nc(-c4cccc(Cl)c4)nn32)c1` (stereo unspecified) gave CatS inh 6.7, CatB mix inh -0.9, CatB inh 2.2, WNV NS2B-NS3 inh -4.81* and CatL block 7.9.
`Cc1ccc(NC(=O)C2C3CC4OC(=O)C2C4C3)cc1Cl` (stereo unspecified) gave CatS inh -18.3, CatB mix inh -4.7, CatB inh -3.7, WNV NS2B-NS3 inh -6.43* and CatL block -4.5.
Screening CN(C)c1nc2sc3c(c2c(=O)n1C)CC(C)(C)OC3 returned CatB inh 1.1, WNV NS2B-NS3 inh -0.53 and CatL block -4.8.
`CC(C)OC(=O)c1ccc(NC(=O)C2C3CC4OC(=O)C2C4C3)cc1` (stereo unspecified) gave CatS inh 5.8, CatB mix inh 2.5, CatB inh 2.1, WNV NS2B-NS3 inh 1.51 and CatL block -0.9.
`CCOC(=O)c1c(C)[nH]c(C)c1C(=O)CSc1nnc(-c2ccco2)n1Cc1ccccc1` gave CatS inh -3.2, CatB mix inh 2.6, CatB inh -0.1, WNV NS2B-NS3 inh 0.83 and CatL block 5.3.
`C=C(C)n1c(=O)[nH]c2ccccc21` gave CatS inh -8.2, CatB mix inh 3.0, CatB inh 1.0, WNV NS2B-NS3 inh -0.5 and CatL block -11.5.
`CCSc1nnc(NC(=O)C(C)(C(F)(F)F)C(F)(F)F)s1` gave CatB inh -1.0, WNV NS2B-NS3 inh 0.46 and CatL block 4.2.
`COc1ccc(N2CCC(CNC(=O)Nc3ccc(OC)cc3OC)C2)cc1` (stereo unspecified) gave CatS inh -3.6, CatB mix inh 5.4, CatB inh 0.6, WNV NS2B-NS3 inh 1.14 and CatL block -2.9.
COc1ccc(N2CCC(CNC(=O)Nc3ccc(C)c(C)c3)C2)cc1 (stereo unspecified) was read as CatS inh 4.0, CatB mix inh 1.4, CatB inh 41.4*, WNV NS2B-NS3 inh -0.91 and CatL block -4.3.
For COc1ccc(C2C(C(=O)NCc3ccccn3)c3cc(OC)c(OC)cc3C(=O)N2C)cc1 (stereo unspecified) the results were CatS inh -10.1, CatB mix inh -3.3, CatB inh 5.0, WNV NS2B-NS3 inh -0.42 and CatL block 58.9*.
`COc1ccc(C(=O)CSc2nnc(-c3ccccc3)o2)cc1` gave CatS inh -0.9, CatB mix inh -1.2, CatB inh 0.3, WNV NS2B-NS3 inh 1.1 and CatL block 6.0.
For CC(=O)Nc1nc2n(n1)C(c1ccc(F)cc1)C=C(c1ccccc1)N2 (stereo unspecified) the results were CatS inh 6.2, CatB mix inh -1.6, CatB inh -2.0, WNV NS2B-NS3 inh 1.26 and CatL block 48.6*.
CC(=NCc1ccco1)c1c(C)[nH]n(-c2nc3ccccc3s2)c1=O was read as CatS inh 46.0*, CatB mix inh -5.8, CatB inh -2.4, WNV NS2B-NS3 inh 0.84 and CatL block -1.1.
CC1CCN(C(=O)C2CCN(C(=O)c3cc4sccc4n3Cc3ccc(F)cc3)CC2)CC1 was read as CatS inh -2.2, CatB mix inh 1.3, CatB inh 1.3, WNV NS2B-NS3 inh -1.26 and CatL block 54.0*.
`CC(C)(C)C(=O)Oc1cc(N)n(S(=O)(=O)c2ccccc2)n1` gave CatS inh 25.5, CatB mix inh 6.9, CatB inh 9.4, WNV NS2B-NS3 inh -0.63 and CatL block 18.1.
For COC(=O)c1ccccc1NC(=O)Cn1c(-c2nonc2N)nc2ccccc21 the results were CatB mix inh 81.6*, CatB inh 70.0*, WNV NS2B-NS3 inh 1.47 and CatL block 66.0*.
For CC1=C(C#N)c2nc(N)c(C#N)c(C)c2/C1=C\c1ccccc1 the results were CatS inh -4.1, CatB mix inh -2.6, CatB inh 2.0, WNV NS2B-NS3 inh -1.14 and CatL block -1.8.
Screening O=C1c2ccccc2C(O)(Cc2ccccc2)N1CCCN1CCOCC1 (stereo unspecified) returned CatS inh -0.6, CatB mix inh 5.9, CatB inh 1.4, WNV NS2B-NS3 inh -0.94 and CatL block 12.6.
Cc1cnc(NC(=O)C(C)N2C(=O)C3CC=CCC3C2=O)s1 (stereo unspecified) was read as CatS inh -6.2, CatB mix inh 3.9, CatB inh 2.8 and WNV NS2B-NS3 inh -3.41*.
For CC(C)NC(=O)Cn1c(SCC(=O)N2CCCCCC2)nc2ccccc21 the results were CatS inh 1.9, CatB mix inh 5.4, CatB inh -3.3, WNV NS2B-NS3 inh -1.76 and CatL block -0.5.
For CCCN(CCC)CCNC(=O)c1cc2c(=O)n(C)c3ccccc3c2n1C the results were CatS inh 76.6*, CatB mix inh -6.6, CatB inh 2.6, WNV NS2B-NS3 inh -0.88 and CatL block -3.1.
COC(=O)Cn1cnc2c(nnn2-c2cccc(Cl)c2)c1=O was read as CatS inh -8.4, CatB mix inh 0.3, CatB inh -1.4 and WNV NS2B-NS3 inh -0.21.
Screening CC(c1nnc(SCC(=O)NC(=O)NCc2ccco2)n1-c1ccc(Cl)cc1)N(C)C (stereo unspecified) returned CatS inh 2.5, CatB mix inh -5.3, CatB inh 4.6, WNV NS2B-NS3 inh 0.16 and CatL block 60.8*.
`CCSc1nnc(NC(=O)NCC(F)(F)F)s1` gave CatB inh 4.9, WNV NS2B-NS3 inh -7.81* and CatL block -16.0.
For Cc1onc(-c2ccccc2Cl)c1C(=O)Nc1ccc(-c2nnc3n2CCCCC3)cc1 the results were CatS inh -0.4, CatB mix inh 3.5, CatB inh 2.8, WNV NS2B-NS3 inh -1.38 and CatL block 2.9.
`Cc1ccccc1P(=O)(CO)c1ccccc1C` gave CatS inh -18.0, CatB mix inh -13.4, CatB inh 6.1 and WNV NS2B-NS3 inh -0.21.
O=C(NCCC(=O)N1CCNC1=O)OCc1ccccc1 was read as CatS inh -4.2, CatB mix inh 4.1, CatB inh 5.1, WNV NS2B-NS3 inh -0.75 and CatL block 3.4.
Screening CCN(C(=O)COc1cc(=O)n(C)c2ccccc12)c1cccc(Cl)c1 returned CatS inh 1.3, CatB mix inh 0.2, CatB inh 57.1*, WNV NS2B-NS3 inh -0.7 and CatL block -0.9.
